According to PubChem BioAssay:
Active and inactive are the calls of the source.

test: S. cerevisiae RM11-1a growth modifiers, primary screen, strain RM11-1a, OD600, basal, 24 h (AID 1177); details: OD600, 24 h, higher = more signal, called active from +8 up or from −8 down;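 further: cultures grown under basal conditions with no added stressor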
Further: test concentration not given here.

Structure (SMILES) | z-score
O=C1C[C@@](C(=O)O)(c2ccc([N+](=O)[O-])cc2)[C@@H](c2ccc(CO)cc2)N1C1CCCCC1 | 1.3 (inactive)
CO[C@H]1O[C@H](CO)[C@@H](OC(=O)Nc2ccccc2-c2ccccc2)[C@H](OC(=O)Nc2ccccc2)[C@H]1OC(=O)Nc1ccccc1 | 2.81 (inactive)
O=C1c2ccccc2[C@@]2(Cc3ccccc3N(Cc3ccccc3)C2=O)[C@H](c2ccc(CO)cc2)N1Cc1ccccc1Cl | 0.0513 (inactive)
CCCNC(=O)[C@@]1(c2ccc([N+](=O)[O-])cc2)CC(=O)N(C(C)C)[C@@H]1c1ccc(CO)cc1 | -0.355 (inactive)
[N-]=[N+]=Nc1ccccc1C[C@@]1(C(=O)NCC(O)CO)N=C(c2ccc(OCCCO)cc2)O[C@@H]1c1ccccc1 (some centres not stated) | 0.302 (inactive)
CC(C)C[C@@H]1NC(=O)[C@@H]2C[C@H](C(=O)NCCCCCCNC(=O)CS)[C@H](c3cccc(OCCO)c3)N2C1=O | 1.11 (inactive)
CC(=O)NCCCC[C@@H]1NC(=O)[C@H]2C[C@@H](C(=O)NCCCCCCNC(=O)CS)[C@@H](c3cccc(OCCO)c3)N2C1=O | 1.05 (inactive)
O=C1[C@@H]2[C@@H](CC(COc3ccccc3)=C([C@H](O)CCc3ccccc3)[C@@H]2CO)C(=O)N1Cc1ccccc1 | 1.47 (inactive)
O=C(NCC(O)CO)[C@@]1(CCS(=O)(=O)c2ccccc2)N=C(c2ccc(OCCCO)cc2)O[C@H]1c1ccccc1 (some centres not stated) | -0.707 (inactive)
CN(C)c1ccc(C(O)C2C=CC3C(=O)N(Cc4ccccc4)C(=O)C3N2n2cnnc2)cc1 (configuration not stated) | -0.794 (inactive)
COCCOC(=O)N1C(=O)[C@@]2(c3cc(C#CCC(C(=O)OC)C(=O)OC)ccc31)[C@H](C(=O)Nc1nc3ccccc3s1)[C@H]1C(=O)O[C@H](c3ccccc3)[C@H](c3ccccc3)N1[C@@H]2c1ccc(OCCO)cc1 | 2.25 (inactive)

test: E. coli acrAB mutant growth effects, primary screen, E. coli filamentation inducers, strain DRC39, OD650, 24 h (AID 1178); details: higher = more signal, called active from +8 up or from −8 down;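 further: growth measured as culture turbidity by optical density at 650 nm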

Structure (SMILES) | z-score
CCCC[C@H]1OB(O)C[C@H]2C1=C(COc1ccccc1)C[C@H]1C(=O)C=CC(=O)[C@H]12 | 1.78 (inactive)
COCCOC(=O)N1C(=O)[C@@]2(c3ccccc31)[C@H](C(=O)N1CCN(c3ncccn3)CC1)[C@H]1C(=O)O[C@H](c3ccccc3)[C@H](c3ccccc3)N1[C@@H]2c1ccccc1OCCO | 0.858 (inactive)
COC(=O)[C@@]1(Cc2ccccc2)[C@H]2c3cc(C(=O)N(C)C)n(CCO)c3C[C@H]2CN1C(=O)c1ccccc1 | -0.751 (inactive)
[N-]=[N+]=Nc1ccccc1[C@@H]1OC(c2ccc(OCCCO)cc2)=N[C@]1(Cc1ccccc1)C(=O)NCCN1CCOCC1 | 0.826 (inactive)
COc1cc(C(O)C2C=CC3C(=O)N(c4ccccc4)C(=O)C3N2Nc2ccccc2)cc(OC)c1OC (configuration not stated) | -0.393 (inactive)
C=CCC(OC(C)=O)[C@@H]1[C@@H](N(Cc2ccc(-c3ccccc3)cc2)C(=O)c2cccc3ccccc23)c2cc(OCCCO)ccc2N1C(=O)Cc1ccc(OC)cc1 (some centres not stated) | -0.0251 (inactive)
Cc1ccc(N2C(=O)c3ccccc3[C@](C)(C(=O)NCCCN(C)C)[C@@H]2c2ccc(CO)cc2)nc1 | -0.0003 (inactive)
CCOC(=O)C[C@H]1[C@H](OC(=O)Cc2ccc3c(c2)OCO3)[C@@H](NC(=O)Cc2ccc(OC)cc2)c2cc(OCCCO)ccc2N1C(=O)Cc1ccc(OC)cc1 | 1.44 (inactive)
O=C1N(CCS(=O)(=O)c2ccccc2)c2ccccc2C[C@]12N=C(c1ccc(OCCCO)cc1)O[C@@H]2c1ccccc1 | 0.39 (inactive)
C=CCOC(=O)[C@@H]1[C@H]2C(=O)O[C@H](c3ccccc3)[C@H](c3ccccc3)N2[C@H](c2ccc(OCCOC(=O)[C@H]3C[C@H]4C(=O)N5CCC[C@H]5C(=O)N4[C@H]3c3cccc(OCCO)c3)cc2)[C@@]12C(=O)Nc1ccc(I)cc12 | -0.0055 (inactive)
COc1ccc([Si](C)(C)[C@H]2[C@H](CC(=O)N3Cc4ccccc4C[C@H]3CO)O[C@@]3(C(=O)N(c4ccccc4)c4ccccc43)[C@@H]2C)cc1 | 0.346 (inactive)
CCN(CC)c1ccc(N2CC=CC34O[C@@H]5C=CCCOC(=O)C5[C@H]3C(=O)N(C(C)CO)[C@@H]4C2=O)cc1 (some centres not stated) | -0.491 (inactive)
COCCOC(=O)N1C(=O)[C@@]2(c3cc(C#CC4(O)CCCCCC4)ccc31)[C@H](c1ccc(O)cc1)N1[C@H](c3ccccc3)[C@H](c3ccccc3)OC(=O)[C@H]1[C@@H]2C(=O)N1CCCCCCC1 | -0.298 (inactive)
COC(=O)[C@@]1(Cc2ccc(F)cc2)[C@H]2c3cc(C(=O)N(C)C)n(C)c3C[C@H]2CN1C(=O)c1ccccc1 | -0.657 (inactive)
O=C(NC1CC1)[C@@H]1c2ccccc2C(=O)N(Cc2cc(C(F)(F)F)cc(C(F)(F)F)c2)[C@H]1c1ccc(CO)cc1 | 0.655 (inactive)
COc1ccc(C(O)C2C=CC3C(=O)NC(=O)C3N2Nc2ccc(Cl)cc2Cl)c2ccccc12 (configuration not stated) | -0.0977 (inactive)
O=C(NCCN1CCOCC1)[C@@H]1c2ccccc2C(=O)N(Cc2ccccc2C(F)(F)F)[C@H]1c1ccc(CO)cc1 | 0.394 (inactive)
CN(C)CCCCNC(=O)[C@H]1C[C@H]2C(=O)N3CCC[C@H]3C(=O)N2[C@H]1c1cccc(OCCO)c1 | -0.0332 (inactive)

Structure (SMILES) | z-score
COc1ccc(CCNC(=O)[C@@H]2c3ccccc3C(=O)N(Cc3ccccc3OC)[C@H]2c2ccc(CO)cc2)cc1 | 0.483 (inactive)
CC(C)OC(=O)CC(=O)CC(O)c1cccc([N+](=O)[O-])c1 (configuration not stated) | 0.704 (inactive)
CCOC(=O)C[C@H]1[C@H](OC(=O)c2cc3ccccc3oc2=O)[C@@H](NC(=O)CC(C)C)c2cc(OCCCO)ccc2N1C(=O)Cc1ccc(OC)cc1 | -0.715 (inactive)
CC1=C([C@H](O)CCc2ccccc2)[C@H](CO)n2c(=O)n(-c3ccccc3)c(=O)n2C1 | 1.19 (inactive)
CC(C)(C)N1CC=CC23O[C@@H]4C=CCCOC(=O)C4[C@H]2C(=O)N(CCCCCCO)[C@@H]3C1=O (some centres not stated) | -0.0435 (inactive)
CCCCCC1=C2CNC(CC(C)C)(C(=O)OC)C=C2C(C)C1=O (configuration not stated) | 0.0841 (inactive)
O=C1C=C(c2ccccc2)C(=O)C2=C1CC([C@H]1Oc3ccccc3S(=O)(=O)N3CCC[C@@H]13)=CC2 | 0.0769 (inactive)
O=C1C[C@@](C(=O)O)(c2ccc([N+](=O)[O-])cc2)[C@@H](c2ccc(CO)cc2)N1C1CCCCC1 | 0.576 (inactive)
CO[C@H]1O[C@H](CO)[C@@H](OC(=O)Nc2ccccc2-c2ccccc2)[C@H](OC(=O)Nc2ccccc2)[C@H]1OC(=O)Nc1ccccc1 | 1.15 (inactive)
O=C1c2ccccc2[C@@]2(Cc3ccccc3N(Cc3ccccc3)C2=O)[C@H](c2ccc(CO)cc2)N1Cc1ccccc1Cl | 0.134 (inactive)
CCCNC(=O)[C@@]1(c2ccc([N+](=O)[O-])cc2)CC(=O)N(C(C)C)[C@@H]1c1ccc(CO)cc1 | 0.388 (inactive)
[N-]=[N+]=Nc1ccccc1C[C@@]1(C(=O)NCC(O)CO)N=C(c2ccc(OCCCO)cc2)O[C@@H]1c1ccccc1 (some centres not stated) | 0.443 (inactive)
CC(C)C[C@@H]1NC(=O)[C@@H]2C[C@H](C(=O)NCCCCCCNC(=O)CS)[C@H](c3cccc(OCCO)c3)N2C1=O | -0.379 (inactive)
CC(=O)NCCCC[C@@H]1NC(=O)[C@H]2C[C@@H](C(=O)NCCCCCCNC(=O)CS)[C@@H](c3cccc(OCCO)c3)N2C1=O | 0.0843 (inactive)
O=C1[C@@H]2[C@@H](CC(COc3ccccc3)=C([C@H](O)CCc3ccccc3)[C@@H]2CO)C(=O)N1Cc1ccccc1 | 0.372 (inactive)
O=C(NCC(O)CO)[C@@]1(CCS(=O)(=O)c2ccccc2)N=C(c2ccc(OCCCO)cc2)O[C@H]1c1ccccc1 (some centres not stated) | 0.107 (inactive)
CN(C)c1ccc(C(O)C2C=CC3C(=O)N(Cc4ccccc4)C(=O)C3N2n2cnnc2)cc1 (configuration not stated) | 0.0571 (inactive)
COCCOC(=O)N1C(=O)[C@@]2(c3cc(C#CCC(C(=O)OC)C(=O)OC)ccc31)[C@H](C(=O)Nc1nc3ccccc3s1)[C@H]1C(=O)O[C@H](c3ccccc3)[C@H](c3ccccc3)N1[C@@H]2c1ccc(OCCO)cc1 | -0.0125 (inactive)
